Reference: article PMC5540273 (PLoS ONE, 2017)

System: TYRO3
Details: concentration: 1 μM, replicates: in singlicate; n = 1
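Also: KINOMEscan kinase panel screen.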

Row | SMILES | %Inh [%]
1 | CC(C)(C)c1ccc(C(=O)Nc2cn3cc(Cl)ccc3n2)cc1 | 9
2 | Cn1cncc1-c1ccc2ncnc(Nc3ccc(OCc4ccccc4)cc3)c2c1 [GW320571] | 3
3 | O=C(Nc1n[nH]c2nc(-c3nccs3)c(Br)cc12)C1CC1 [SB-742251] | 0
4 | CN1C(=O)C(Nc2ccc(Cl)c(C(=O)O)c2)=C(c2ccc(Cl)cc2)C1=O [SB-404290] | 0
5 | Cc1cc(N2Cc3ccccc3C2)nc(Nc2ccc(S(=O)(=O)N3CCOCC3)cc2)n1.Cl [GSK1669917] | 0
6 | CN(C)CCN(C)C(=O)c1cc(-c2ccncc2)c(-c2ccc(Cl)c(O)c2)o1.Cl.Cl [SB-710397] | 0
7 | Cc1csc(-c2nc(Nc3ccncc3)c3ccccc3n2)n1 [GW869640] | 0
8 | Cc1ccc(NC(=O)Nc2cccc(Cl)c2)cc1-c1ccc(C(=O)Nc2ccncc2)cc1 [GSK1398468] | 0
9 | O=C(Nc1n[nH]c2cc(-c3cccc(F)c3F)ccc12)C1CC1 [SB-733894] | 0
10 | O=C(Nc1ccccc1)Nc1cccc(Oc2ccc3nccn3n2)c1 | 11
11 | Cl.O=C(Nc1cccc(-c2nn3ncccc3c2-c2ccnc(Nc3cccnc3)n2)c1)c1c(F)cccc1F [GSK312879] | 0
12 | O=C(Nc1n[nH]c2nc(-c3nccs3)c(Br)cc12)C1CCCC1 [SB-742609] | 0
13 | COc1cc(Nc2nccc(N3CCC(NC(=O)Nc4cc(C)ccc4C)C3)n2)cc(OC)c1OC (stereo not shown) [GSK1379762] | 0
